Reference: PubChem BioAssay AID1159580 (chemical genetic matrix, 2015)
Where “and” joins values, the source holds several entries; their conditions need not be identical. Identical values can stand only once. About 2,000 (36%) of roughly 5,500 compounds were called active. Roughly 18% stayed inconclusive and do not appear here. Rule as the data show it: active = normalized growth mostly below about 0.91 (no sharp cut-off); inconclusive = no clear call, values can overlap the other calls; inactive = mostly above about 0.92. This is one part of the list.

Assay: chemical genetic growth profiling, strain panel (AID 1159580);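 also: tested at 20 µM; growth read once vehicle control cultures reached saturation at 30 °C; 1 = growth at the plate median or of vehicle wells; lower values mean less growth of the strain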
Conditions: S. cerevisiae deletion strains, growth OD

Measured: normalized growth

O=C1O[C@@H](CO)[C@H](O)[C@@H](O)[C@@H]1O
inactive: locus YAL021C, strain ccr4, stronger effect = lower value 0.997 | locus YAL026C, strain drs2, stronger effect = lower value 1.03 | locus YAL030W, strain snc1, stronger effect = lower value 1.01 | locus YBL061C, strain skt5, stronger effect = lower value 1.03 | locus YBR009C, strain hhf1, stronger effect = lower value 1.01 | locus YBR021W, strain FUR4, stronger effect = lower value 0.999 | locus YBR023C, strain chs3, stronger effect = lower value 1.02 | locus YBR171W, strain sec66, stronger effect = lower value 1.03 | locus YBR229C, strain ROT2, stronger effect = lower value 1 | locus YBR231C, strain swc5, stronger effect = lower value 1.08 | locus YBR279W, strain paf1, stronger effect = lower value 1.01 | locus YCL011C, strain gbp2, stronger effect = lower value 1.02 | locus YCL016C, strain dcc1, stronger effect = lower value 1.01 | locus YCL029C, strain bik1, stronger effect = lower value 0.99 | locus YCL061C, strain MRC1, stronger effect = lower value 1.01 | locus YCL069W, strain vba3, stronger effect = lower value 1.03 | locus YCR088W, strain abp1, stronger effect = lower value 1.02 | locus YDL005C, strain med2, stronger effect = lower value 1.03 | locus YDL035C, strain GPR1, stronger effect = lower value 1.01 | locus YDL040C, strain nat1, stronger effect = lower value 1.03 | locus YDL074C, strain BRE1, stronger effect = lower value 0.974 | locus YDL101C, strain DUN1, stronger effect = lower value 1.01 | locus YDL134C, strain PPH21, stronger effect = lower value 1.01 | locus YDL185W, strain tfp1, stronger effect = lower value 1 | locus YDL192W, strain arf1, stronger effect = lower value 1.01 | locus YDR001C, strain nth1, stronger effect = lower value 1.03 | locus YDR069C, strain doa4, stronger effect = lower value 1.02 | locus YDR101C, strain arx1, stronger effect = lower value 0.946 | locus YDR137W, strain rgp1, stronger effect = lower value 1.04 | locus YDR150W, strain NUM1, stronger effect = lower value 1 | locus YDR159W, strain sac3, stronger effect = lower value 1 | locus YDR162C, strain NBP2, stronger effect = lower value 1.02 | locus YDR195W, strain ref2 0.99 | locus YDR297W, strain sur2, stronger effect = lower value 1.02 | locus YDR318W, strain mcm21, stronger effect = lower value 1.01 | locus YDR334W, strain swr1, stronger effect = lower value 1.03 | locus YDR335W, strain msn5, stronger effect = lower value 1.01 | locus YDR388W, stronger effect = lower value 1.01 | locus YDR392W, strain spt3, stronger effect = lower value 1.06 | locus YDR502C, strain sam2, stronger effect = lower value 1 | locus YEL003W, strain gim4, stronger effect = lower value 1.02 | locus YEL037C, strain rad23, stronger effect = lower value 1.01 | locus YEL061C, strain CIN8 (second series), stronger effect = lower value 1.03 | locus YEL061C, strain CIN8, stronger effect = lower value 1 | locus YER015W, strain faa2, stronger effect = lower value 1.02 | locus YER016W, strain bim1, stronger effect = lower value 1.03 | locus YER110C, stronger effect = lower value 1.01 | locus YER111C, strain swi4, stronger effect = lower value 1.01 | locus YER155C, strain BEM2 (second series), stronger effect = lower value 1.06 | locus YER155C, strain BEM2, stronger effect = lower value 1.01 | locus YER167W, strain BCK2, stronger effect = lower value 1.01 | locus YFR010W, strain ubp6, stronger effect = lower value 1.01 | locus YGL078C, strain dbp3, stronger effect = lower value 1.01 | locus YGL086W, strain mad1, stronger effect = lower value 0.983 | locus YGL167C, strain pmr1, stronger effect = lower value 1.02 | locus YGL173C, strain kem1, stronger effect = lower value 1.05 | locus YGL227W, strain vid30, stronger effect = lower value 1.03 | locus YGL240W, strain doc1, stronger effect = lower value 1.04 | locus YGL248W, strain PDE1, stronger effect = lower value 0.996 | locus YGL253W, strain hxk2, stronger effect = lower value 1.03 | locus YGR135W, strain pre9, stronger effect = lower value 1.05 | locus YGR229C, strain SMI1, stronger effect = lower value 0.997 | locus YGR252W, strain gcn5, stronger effect = lower value 1.06 | locus YHR013C, strain ard1, stronger effect = lower value 1.08 | locus YHR027C, strain rpn1, stronger effect = lower value 1.02 | locus YHR030C, strain SLT2, stronger effect = lower value 1 and 0.985 | locus YHR079C, strain IRE1 (second series), stronger effect = lower value 1 | locus YHR079C, strain IRE1, stronger effect = lower value 0.979 | locus YHR094C, strain hxt1, stronger effect = lower value 1.01 | locus YHR129C, strain ARP1, stronger effect = lower value 1.02 | locus YHR142W, strain chs7, stronger effect = lower value 1.02 | locus YHR200W, strain rpn10, stronger effect = lower value 0.998 | locus YIL066C, strain RNR3, stronger effect = lower value 1 | locus YIL073C, strain SPO22, stronger effect = lower value 1.05 | locus YIL125W, strain kgd1, stronger effect = lower value 0.999 | locus YIR030C, strain dcg1, stronger effect = lower value 1 | locus YJL092W, strain hpr5, stronger effect = lower value 1.01 | locus YJL095W, strain BCK1 (second series), stronger effect = lower value 1.02 | locus YJL095W, strain BCK1, stronger effect = lower value 1 and 0.979 | locus YJL115W, strain asf1, stronger effect = lower value 1.02 | locus YJL129C, strain trk1, stronger effect = lower value 1.02 | locus YJL134W, strain LCB3, stronger effect = lower value 1.01 | locus YJL154C, strain vps35, stronger effect = lower value 1.02 | locus YJL164C, strain tpk1, stronger effect = lower value 1.01 | locus YJL166W, strain qcr8, stronger effect = lower value 1.02 | locus YJL168C, strain set2, stronger effect = lower value 0.997 | locus YJL187C, strain SWE1 (second series), stronger effect = lower value 0.989 | locus YJL187C, strain SWE1, stronger effect = lower value 1.02 | locus YJR043C, strain POL32, stronger effect = lower value 0.99
